Compound activity: PubChem, National Center for Advancing Translational Sciences (NCATS)
LDHA block: LDHA (human) enzyme inhibition; hit rate 0.15% among 480,000; purified LDHA, NADH/diaphorase-resazurin fluorescence; stronger effect = lower value; AID 1347041; P00338; activity change, % (values are at about 110 or 230 µM); in the data active means activity change below about -30%; inconclusive means mostly about -25% to -30%
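Human LDH5 at 2 nM final in Tris HCl pH 7.4 with 0.06 mM NADH and 0.2 mM pyruvate, reacted 5 minutes at room temperature. Remaining NADH coupled via diaphorase/resazurin; resorufin fluorescence read at 0 and 20 minutes, normalized to enzyme-free and DMSO wells.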
p53 reactivator: re-activators of mutant p53. H1299 p53-A138V BP100-luciferase reporter, luminescence, 24 h. Potency, µM (titrated, usually from 92.2 µM), usual class: activators. hit rate 0.063% among 320,000; further: nearly all actives have a fitted effect of over 45% in size
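p53-null H1299 cells stably carrying temperature-sensitive p53-A138V and a BP100-luciferase reporter were pinned with compounds (4-point, 1:5 series) and held 24 hrs at 37 deg C. Luminescence was read 10 min after detection reagent.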
GLP1R ag: activates the human GLP-1 receptor. P43220. HEK293 GLP-1R CRE-luciferase, luminescence, 4-6 h; cells express a hypersensitive GLP-1R form. Potency, µM (top dose mostly 45.6 µM), actives largely listed as activators. hit rate 0.007% among 380,000
Target sequence (P43220 whole entry, looked up): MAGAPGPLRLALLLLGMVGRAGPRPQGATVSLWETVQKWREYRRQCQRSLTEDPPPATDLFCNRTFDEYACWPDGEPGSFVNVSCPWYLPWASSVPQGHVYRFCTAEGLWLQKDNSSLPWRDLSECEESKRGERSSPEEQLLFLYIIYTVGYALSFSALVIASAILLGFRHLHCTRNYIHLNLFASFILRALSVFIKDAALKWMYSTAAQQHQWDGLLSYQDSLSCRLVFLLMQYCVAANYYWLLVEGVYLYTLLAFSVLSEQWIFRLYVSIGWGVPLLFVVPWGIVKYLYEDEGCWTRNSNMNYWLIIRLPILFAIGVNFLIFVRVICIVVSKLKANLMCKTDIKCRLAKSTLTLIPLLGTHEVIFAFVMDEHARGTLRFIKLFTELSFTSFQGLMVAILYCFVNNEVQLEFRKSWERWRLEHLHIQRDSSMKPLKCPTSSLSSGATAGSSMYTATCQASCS
ClpP mod: qHTS Assay for Activators of ClpP; ATP-dependent Clp protease proteolytic subunit (Bacillus subtilis (strain 168)), P80244; purified B. subtilis ClpP, FRET peptide cleavage, 20 min; Potency, µM (doses to about 57.5 µM); hit rate 1.9% among 340,000; active means well fitted falling curve with a large enough effect; inconclusive means small, poorly fitted or top-dose-only effect; inactive means no such curve, though single readings can be large or run the other way; further: the source files actives as falling curves though it sought activators and does not explain the sign; nearly all actives have a fitted effect of over 65% in size
Target sequence (P80244 whole entry, looked up): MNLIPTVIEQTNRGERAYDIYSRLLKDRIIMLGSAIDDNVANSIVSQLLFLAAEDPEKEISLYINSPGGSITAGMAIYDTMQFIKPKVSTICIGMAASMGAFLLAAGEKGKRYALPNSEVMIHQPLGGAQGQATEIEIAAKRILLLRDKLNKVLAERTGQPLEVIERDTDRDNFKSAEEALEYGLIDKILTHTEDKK
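FRET quenching reversal measured ClpP activation: 10 microg/mL B. subtilis ClpP at pH 8 with the FRET-FV decapeptide, read at 430 nm after 320 nm excitation. The 20-min minus 0-min signal was scaled between DMSO/no-enzyme wells and ADEP (5.8 microM final).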
HEK293 tox: cytotoxic in the GLP-1 receptor inverse agonist counter-screen | hit rate 0.13% among 410,000 | HEK293 cAMP-luciferase reporter cells, luminescence, 24 h | Potency, µM (titrated, usually from 38.3 µM), hits mostly inhibitors;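 further: loss of luciferase light is scored as toxicity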
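Step one: seed cells (200 cells/uL, DMEM with 10% Nu serum, 1% pen-strep). Step two: 12-hour incubation at 37 deg C. Step three: pin 23 nL compound, incubate 24 hr. Step four: add luciferase reagent, read luminescence 12 min later.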
GLP1R inv ag: GLP-1 receptor (human) inverse agonism; HEK293 GLP-1R CRE-luciferase, luminescence, 24 h; GLP-1R form is constitutively active; Potency, µM (doses to about 38.3 µM), actives largely listed as inhibitors; hit rate 1.6% among 410,000; further: nearly all actives have a fitted effect of over 55% in size
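Constitutively active GLP-1R drives a cAMP-responsive luciferase in stably transfected HEK293 cells; test compounds are added after overnight (12 h) attachment and left 24 hr, and signal loss in luminescence marks inhibition.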
Large screens that a line does not name were inactive. Sampled rows, rich in hits. Any-hit rate of the full collection: about 2.9%. Unless noted, the call rests on the fitted dose curve; in most records, active means well fitted curve in the direction sought with a large enough effect; inconclusive means small, poorly fitted or top-dose-only effect, or another doubt; inactive means no such curve, though single readings can be large; an effect the other way counts as inactive or inconclusive.

Cc1ccc(C(=O)C(C)OC(=O)C2CCN(c3ccc(C(F)(F)F)cn3)CC2)cc1 (centres undefined)	GLP1R inv ag 10µM
CCOc1ccc(-c2nc(CSCC(=O)NC3CCCC3)c(C)o2)cc1	none (no result: p53 reactivator, GLP1R ag, ClpP mod, HEK293 tox, GLP1R inv ag)
CCCOc1cccc(C(=O)Nc2ccc(-c3cc4ccccc4oc3=O)c(C)c2)c1	GLP1R inv ag 4µM (no result: p53 reactivator, GLP1R ag)
Cc1ccc(OCCOCCN2CCN(C)CC2)c([N+](=O)[O-])c1	LDHA block -46
CCn1c(C(=O)NCc2ccccc2C)cc2oc3ccccc3c21	GLP1R inv ag 5µM (no result: p53 reactivator, GLP1R ag)
COc1ccc(NS(=O)(=O)c2ccc(O)c(NC(=O)c3ccc(S(=O)(=O)N4CCCCCC4)cc3)c2)cc1	none
Cc1ccc(S(=O)(=O)NC(CC(C)C)C(=O)N2CC(C)OC(C)C2)cc1 (centres undefined)	none
COc1cccc(C(=O)Nc2nnc(-c3ccc(Cl)cc3)o2)c1	GLP1R inv ag 10µM
CCc1cccc(CC)c1NC(=O)CSc1nc2ccc(N3C(=O)C4C5C=CC(C5)C4C3=O)cc2s1 (centres undefined)	GLP1R inv ag inconclusive
CC(C)OC(=O)CSc1nc(N)c(C#N)cc1C#N	GLP1R ag inconclusive (no result: ClpP mod)
CC(C)c1ccc(NC2CCCN(C(=O)c3ccsc3)C2)cc1 (centres undefined)	GLP1R inv ag 10µM
Cc1ccc(NC(=O)N(CCC(=O)O)Cc2ccccc2)cc1	none (no result: ClpP mod)
CCN(CC)C(=S)NC(=O)c1ccc(F)cc1	HEK293 tox 3.55µM, GLP1R inv ag inconclusive (no result: ClpP mod)
COc1ccc(CCN(C)CC(O)COc2c(C)ccc(C)c2C)cc1OC (centres undefined)	GLP1R inv ag inconclusive
O=c1c2ccccc2nc(SCc2nnc(-c3ccccc3)o2)n1-c1ccccc1	none
O=C(OCCOc1ccc(F)cc1)c1ccc(S(=O)(=O)N2CCCC2)cc1	none
Nc1nc2ccccc2n1CCOc1ccc(Br)cc1	GLP1R inv ag inconclusive (no result: p53 reactivator)
Cn1ncc2c(O/N=C(\N)c3ccc(C(C)(C)C)cc3)ncnc21	HEK293 tox 10µM, GLP1R inv ag inconclusive (no result: ClpP mod)
COc1ccccc1C(CNC(=O)c1ccc(-c2ccccc2Cl)o1)N1CCCC1 (centres undefined)	HEK293 tox inconclusive, GLP1R inv ag 4.5µM (no result: ClpP mod)
c1ccc(CSc2ccc(-c3ccccn3)nn2)cc1	p53 reactivator inconclusive (no result: ClpP mod)
COc1cc(Cl)c(C)cc1NC(=O)c1cnc2c(-c3cccc(C)c3)c(C)nn2c1C	none (no result: p53 reactivator, GLP1R ag)
Cc1cc(C)cc(OCC(C)N)c1 (centres undefined)	none (no result: p53 reactivator, GLP1R ag, ClpP mod, HEK293 tox, GLP1R inv ag)
CCOc1ccccc1CNC(=O)c1cc2occc2n1C	none
CC1=NN(C(=O)CCc2ccccc2)C(c2ccccc2)C1 (centres undefined)	GLP1R inv ag inconclusive (no result: ClpP mod)
CN1CCN(CCOCCOc2ccc(Br)cc2Cl)CC1	LDHA block -38, GLP1R inv ag inconclusive
O=C(NC1CCCCC1)C1COc2ccccc2O1 (centres undefined)	none
COc1ccc(-n2cc3c(c2-c2ccccc2F)c(=O)n(C)c(=O)n3C)cc1	none (no result: p53 reactivator, GLP1R ag, ClpP mod, HEK293 tox, GLP1R inv ag)
CCC/C(=C1/c2ccccc2C(=O)N1c1ccccc1)c1ccc2[nH]ccc2c1	GLP1R inv ag 4.5µM
C=CCNc1nc(NCCOc2ccccc2Cl)c2sc(-c3ccccc3)cc2n1	ClpP mod 28µM (no result: p53 reactivator)
COc1cccc(CNC(=O)c2ccc(C(=O)NCc3cccc(OC)c3)cc2)c1	none
Cc1ccc(CN2CCN(CCCn3cnc4c(OCc5ccccc5)ncnc43)CC2)cc1	GLP1R inv ag 8.9µM (no result: p53 reactivator)
COc1ccc(CC(=O)Nc2oc(-c3ccccc3)c(-c3ccccc3)c2C#N)cc1OC	ClpP mod 32µM, GLP1R inv ag 2.2µM
Cc1ccc(/C=N/N2C(=S)SC(C)(C)C2N(O)C(=O)Nc2ccc([N+](=O)[O-])cc2)cc1 (centres undefined)	HEK293 tox inconclusive, GLP1R inv ag inconclusive
O=C(O)CN1C(=O)/C(=C\c2cc(Br)ccc2OCc2ccc(Cl)cc2)SC1=S	LDHA block -40, GLP1R inv ag inconclusive
Cc1ccc(C(=O)N2CCN(S(=O)(=O)c3ccc(C)c([N+](=O)[O-])c3)C2)cc1	none (no result: ClpP mod)
CCOc1ccccc1CNC(=O)c1cnc2sc(N(CC)CC)nn2c1=O	ClpP mod 8.9µM (no result: p53 reactivator, GLP1R ag)
CN(C)CCOCCOc1ccccc1-c1ccccc1	LDHA block -47
CCc1cc2c(SCc3ccc(C(=O)OC)o3)ncnc2s1	none (no result: ClpP mod)
CC(C)(C)c1ccc(C(=O)NCC2CCCN2S(=O)(=O)c2ccccc2)cc1 (centres undefined)	GLP1R inv ag 5.01µM
Cc1ccsc1C(=O)OCC(=O)Nc1cccc(S(=O)(=O)N2CCCCC2)c1	GLP1R inv ag inconclusive (no result: p53 reactivator)
Cc1oc(-c2ccc(C(=O)Nc3cccc(C(F)(F)F)c3)cc2)nc1CSc1ccccc1	GLP1R inv ag 2.2µM (no result: p53 reactivator, GLP1R ag)
CCOCCCn1c(=S)[nH]c2cc(C(=O)NCCN(CC)CC)ccc2c1=O	none
CCCn1c(N)c(N(CCOC)C(=O)c2cc3c(s2)CCC(CC)C3)c(=O)[nH]c1=O (centres undefined)	ClpP mod 13µM
CN(Cc1nc2c(s1)CCCC2)C(=O)CCc1nnc(-c2ccccc2)o1	none (no result: ClpP mod)
Nc1c(Cl)cc(Cl)cc1C(=O)OCC(=O)NC1CC1	ClpP mod 8.9µM
O=C(Nc1cc2ccccc2oc1=O)c1ccccc1	GLP1R inv ag 7.94µM (no result: ClpP mod)
CC1C(=O)CCC1(C(=O)O)c1ccccc1 (centres undefined)	none
COc1ccc(Cl)cc1NC(=O)CN1CCc2ccccc21	GLP1R inv ag 10µM (no result: ClpP mod)
COc1cc(CN2CCCC(C(=O)c3ccc4c5c(cccc35)CC4)C2)cc(OC)c1O (centres undefined)	GLP1R inv ag 11.2µM
O=C(COC(=O)c1cc(F)c(F)cc1Cl)NC1CC1	none
Clc1ccc(C2CC(c3ccco3)n3ncnc3N2)cc1Cl (centres undefined)	GLP1R inv ag 10µM
O=C1CCCc2c1cc(C(=O)NCc1ccco1)c(=O)n2-c1ccc(Cl)cc1	ClpP mod 20µM
Nc1nonc1-c1nc2ccccc2n1CC(=O)N1CCCCC1	none
C=C[C@@]1(C)CC(=O)[C@]2(O)[C@@]3(C)[C@@H](O)CCC(C)(C)[C@@H]3[C@H](O)[C@H](OC(C)=O)[C@@]2(C)O1	GLP1R ag 1.26µM (no result: p53 reactivator)
O=C(NCC(c1ccc(F)cc1)N1CCOCC1)c1ccc(OCc2ccccc2)cc1 (centres undefined)	p53 reactivator inconclusive, GLP1R inv ag 10µM
COc1ccc(F)c(CN2CCC(CO)(Cc3cccc(C(F)(F)F)c3)CC2)c1	GLP1R inv ag inconclusive (no result: ClpP mod)
Cc1cc2[nH]c3ccccc3c2c(C)n1	p53 reactivator inconclusive, ClpP mod 28µM, GLP1R inv ag inconclusive
